# Most compounds without a hit are left out; they make up all but 1.4% or so of the library.
# MEX-5 binding: C. elegans MEX-5 TCR-2 RNA binding activity. MEX-5/FITC-TCR2 RNA binding, fluorescence polarization; active compounds read low. activity score (negative = inhibition of binding), % at 10 µM. Q9XUB2. AID 1832. 0.38% of 300,000 active;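 active = inhibition past about -25% in most replicates, and total fluorescence under double the plate's negative control median, limit read from the data; inconclusive = replicates evenly split on the limit, or fluorescence at least double controls; inactive = too little inhibition in most replicates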;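 note: 0% = DMSO and -100% = 5 µM competing unlabeled TCR2 RNA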
# GLD-1 TGE inh: GLD-1-TGE RNA interaction inhibition (C. elegans); purified GLD-1 + fluorescein TGE RNA, fluorescence polarization; inhibition, % at 5.96 µM; 0.44% of 320,000 active;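 active = percent inhibition above a per-plate cutoff, the plate mean of test compounds plus 3 SD, cut at about 30% in these data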;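 note: 0% = DMSO wells with GLD-1 and probe and 100% = wells lacking GLD-1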
# BCLXL inh: blocks human Bcl-xL binding to Bim BH3 peptide; Q07817; 0.7% of 320,000 active; inhibition, % at 10.9 µM; GST-Bcl-xL / FITC-Bim BH3 peptide fluorescence polarization;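 active = inhibition above the mean of all tested compounds plus 3 SD, cutoff set per campaign, cut at about 30% in these data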;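 note: 0% = DMSO wells and 100% = unlabeled Bim-BH3 peptide competitor; inhibitors lower millipolarization by displacing the labeled peptide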
# eLon inh: inhibitors of E. coli Lon protease | purified E. coli Lon protease, fluorescence polarization | 0.42% of 360,000 active | P0A9M0 | inhibition, % at 7.94 µM; in the data active = inhibition above about 13%, passing the limit was not always enough;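 note: 0% = enzyme with probe and DMSO and 100% = no enzyme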
# MCL1-BIM inh: disrupts human MCL1 binding to BIM-BH3 peptide; Q07820; AID 2057; inhibition, % at 10.9 µM; 0.68% of 320,000 active; GST-MCL1 / FITC-Bim-BH3 fluorescence polarization;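 active = inhibition above the mean inhibition of all tested compounds plus 3 SD, set per campaign, cut at about 40% in these data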;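 note: 0% = DMSO wells and 100% = unlabeled Bim-BH3 peptide control; higher means more loss of mP so more displacement of Bim peptide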
# Target sequence (Q07820 whole entry, looked up): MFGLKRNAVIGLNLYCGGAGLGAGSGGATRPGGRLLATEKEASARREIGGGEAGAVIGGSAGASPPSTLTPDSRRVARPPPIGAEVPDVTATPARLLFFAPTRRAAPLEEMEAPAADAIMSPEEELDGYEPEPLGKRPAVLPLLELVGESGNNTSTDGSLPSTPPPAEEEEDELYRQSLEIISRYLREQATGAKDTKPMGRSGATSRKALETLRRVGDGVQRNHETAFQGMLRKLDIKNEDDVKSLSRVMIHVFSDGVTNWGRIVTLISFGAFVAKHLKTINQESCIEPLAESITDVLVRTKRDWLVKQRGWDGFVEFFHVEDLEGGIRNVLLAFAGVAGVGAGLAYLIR
# * = called active by the depositor; ? = inconclusive; · = no result given.
SMILES,MEX-5 binding,GLD-1 TGE inh,BCLXL inh,eLon inh,MCL1-BIM inh
COC(=O)C(Cc1ccccc1)NC(=O)C(CC(C)C)NC(=O)OC(C)(C)C (stereo unspecified),-3.7,1.9,4.4,6.1,2.6
O=C(NCc1cc(C(F)(F)F)ccc1Cl)c1cccc2c1C(=O)c1ccc(N3CCCCC3)cc1S2(=O)=O,·,75.8*,·,-26.4,·
Oc1c(C=Nc2ccccc2Cl)[nH]c2ccccc12,-29.0*,11.5,39.0*,9.0,28.1
Cc1ccc(C(=O)CNc2cc(C)ccc2C)cc1,-3.3,-1.1,2.7,-3.4,-1.2
O=C(Nc1ccc(Cl)c(C(F)(F)F)c1)C1Cc2c(-c3ccc4c(c3)OCO4)ccnc2O1 (stereo unspecified),·,·,·,-0.9,·
Nc1ccccc1C(=O)NC(=O)Nc1ccc(Oc2ncc(Br)cn2)c(Cl)c1,·,·,·,-0.2,·
O=C(Nc1nccs1)c1ccc(-c2ccc(Cl)cc2)o1,-3.8,-2.2,1.1,6.9,1.8
CS(=O)(=O)Nc1cccc(NC(=O)c2cccc3c(-c4cccnc4)coc23)c1,·,·,·,4.7,·
CCCCCCCCCCC(C(=O)O)C1(C(=O)O)CCC(=O)O1 (stereo unspecified),·,·,·,-5.8,·
CCc1ccc[n+](-c2[nH]c(=O)sc2/C=N/N=C(\[O-])CCn2c3ccccc3c3ccccc32)c1,-7.7,14.4,20.5,9.7,32.3
CN(c1ncc(C(F)(F)F)cc1Cl)N1C(=O)C2ONC3(C(=O)CC(C)(C)CC3=O)C2C1=O (stereo unspecified),-16.0,14.8,3.4,14.8,5.8
O=C(NCc1ccccc1)C1CCC(=O)N(CCN2CCOCC2)C1 (stereo unspecified),-0.4,2.8,9.6,-4.8,2.7
CN(C)S(=O)(=O)c1cccc(NC(=S)N/N=C/c2ccc(O)c(O)c2O)c1,-48.2*,·,·,15.2,·
Nc1ccc2nc(CCCO)[nH]c2c1,-48.7*,-0.1,3.4,-1.0,1.9
CCc1nc2ccc(C(=O)NCCOc3ccc(OC)cc3)cn2c1N(C)C(=O)Cc1ccccc1,·,·,·,2.9,·
CCOc1cccc(C2C(C(=O)c3ccco3)=C(O)C(=O)N2c2nnc(C)s2)c1 (stereo unspecified),·,50.2*,43.4*,16.1,34.0
O=C(c1nc2ccccn2c1CN1CCC(Cc2ccccc2)CC1)N1CCCC1,0.8,3.9,4.4,-6.1,7.8
CCOC(=O)c1c(-c2ccccc2)csc1NC(=O)/C(C#N)=C/c1ccc(OC)c(OC)c1,-43.2*,-8.8,-7.1,-5.0,-10.8
O=C1CCC(=O)c2ccc3c4c(ccc1c24)CC3,·,·,·,3.9,·
COc1ccccc1/C=C/C=C1\Oc2c(ccc(O)c2CN(C)C)C1=O,?,-6.5,53.5*,-76.2,42.4*
COC(=O)c1ccc(CNC(=O)CN2C(=O)NC(Cc3ccccc3)(c3ccccc3)C2=O)cc1 (stereo unspecified),·,·,·,-10.8,·
CC1(C(=O)NS(=O)(=O)c2ccc(Cl)cc2)CCN1C(=O)CC1CC1 (stereo unspecified),·,·,·,4.9,·
CNC(=O)/C(C#N)=C/c1ccc(-c2ccc(Cl)cc2)o1,-34.0*,3.3,5.7,-2.4,-1.5
COc1ccc(CN2CCN(c3ccccc3OC)CC2)c(OC)c1,-0.4,-2.0,0.8,1.3,2.0
CC1=CN2C(=N)/C(=C/c3ccc([N+](=O)[O-])o3)C(=O)N=C2S1,-0.2,12.5,34.7*,-187.3,31.4
SMILES,MEX-5 binding,GLD-1 TGE inh,BCLXL inh,eLon inh,MCL1-BIM inh
CCc1ccc(/C=C2\Oc3c(ccc(O)c3CN3CCN(CCO)CC3)C2=O)cc1,-30.0*,7.5,51.2*,-32.9,48.6*
CCC1(C)Cc2ccccc2/C(=C/C(=O)N2CCCCC2)N1 (stereo unspecified),-1.3,12.5,31.3*,7.2,31.2
CSc1nnc(N2C(=O)C(O)=C(C(=O)c3ccco3)C2c2cccc(Cl)c2)s1 (stereo unspecified),-26.0*,37.3*,38.9*,-13.4,32.6
Cc1ccc(N/C=C2/Sc3ccccc3NC2=O)cc1,-53.6*,-60.7,5.1,-13.5,4.7
O=C(OCc1ccc(C(=O)c2ccccc2)cc1)c1cccc(-c2nnc(-c3ccccc3)o2)c1,·,-1.1,0.3,16.4*,-3.0
COc1ccc(NC(=O)C2(C)Cc3c(-c4ccc(N(C)C)cc4)ccnc3O2)cc1OC (stereo unspecified),·,·,·,-2.5,·
O=C(C1=NN(c2ccccc2)C2C(=O)N(c3ccc(Cl)cc3)C(=O)C12)c1ccccc1 (stereo unspecified),·,23.1,45.8*,-25.3,39.2
COc1ccc(N2C[C@H](C)[C@@H](CC(=O)Nc3ccc(Br)cc3)C2=O)cc1,·,·,·,0.2,·
NC(=O)C1(N2CCCCC2)CCN(Cc2nc(-c3cccs3)no2)CC1,-34.6*,0.7,0.5,0.8,-11.6
COc1cc(-c2cnc3c(NC(C)=O)cc(-c4ccccc4CN(C)C)cn23)cc(OC)c1OC,·,·,·,-6.4,·

# Compound activity (PubChem)
